Assay outcomes as filed in PubChem BioAssay.
In the library only some 3.5% were active in any assay of this set; here they are far more common.
FBW7 activator: human FBW7 E3 ligase activation, primary screen; Q969H0; AlphaScreen FBW7–phospho-cyclin E peptide binding, activator screen; normalized activity (activation), % at 26.1 µM; 650,000 tested, 0.13% active; AID 1259310; in the data active = normalized activity above about 1.9%;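 note: purified mutant Fbw7 with reduced substrate affinity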
TEAD-YAP inh: TEAD-YAP interaction inhibition; HEK-TIYL cells, TEAD-Gal4/YAP UAS-luciferase luminescence; inhibition, % at 9.12 µM; 640,000 tested, 1.4% active; AID 1259422; in the data active = inhibition above about 32%;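 note: 0% = median of test compound wells and 100% = reference inhibitor wells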
GPR151 activ: activates the human receptor GPR151; activation, % at 11.2 µM; 650,000 tested, 1% active; Q8TDV0; PathHunter beta-arrestin GPR151 cells, luminescence; in the data active = activation above about 4.9%;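 note: 0% = median of compound wells and 100% = cells with positive control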
Target sequence (Q8TDV0 whole entry, looked up): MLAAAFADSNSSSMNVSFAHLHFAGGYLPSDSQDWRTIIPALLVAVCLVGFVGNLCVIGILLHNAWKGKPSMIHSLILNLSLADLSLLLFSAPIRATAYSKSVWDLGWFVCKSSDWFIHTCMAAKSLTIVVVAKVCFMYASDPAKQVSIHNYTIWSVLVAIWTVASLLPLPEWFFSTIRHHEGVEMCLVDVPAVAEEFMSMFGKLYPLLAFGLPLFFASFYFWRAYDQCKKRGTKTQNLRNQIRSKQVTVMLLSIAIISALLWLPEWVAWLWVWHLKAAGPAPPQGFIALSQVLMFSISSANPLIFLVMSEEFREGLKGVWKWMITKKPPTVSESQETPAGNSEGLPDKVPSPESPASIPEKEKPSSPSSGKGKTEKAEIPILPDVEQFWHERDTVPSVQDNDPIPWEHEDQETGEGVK
MITF primary: inhibitors of human MITF. O75030. AlphaScreen MITF homodimerization, bead proximity signal. inhibition, % at 2.6 µM. 650,000 tested, 0.91% active. AID 1259374; in the data active = inhibition above about 50%;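 note: 0% = vehicle wells with protein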
GPR151 confirm: confirmation of human GPR151 activators; shares compounds with GPR151 activ; GPR151 PathHunter beta-arrestin cells, luminescence, 90 min; % of EA-reagent control over plate median; activation, % at 11.2 µM; 6,700 tested, under 10 active; AID 1508609;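 active = mean percent activation across replicates above the confirmation screen cutoff of 4.91%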
GPR119 counter: counter-screen for GPR151 activators: effect on human GPR119 | shares compounds with GPR151 activ | GPR119 PathHunter beta-arrestin cells, luminescence, 90 min; 0 = compound-well median, 100 = enzyme-acceptor control | activation, % at 11.2 µM | 6,700 tested, 0.3% active;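 active = mean percent activation in the counterscreen above 29.09%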;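 note: counterscreen on off-target GPR119 to flag nonselective hits from the GPR151 activator screen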
An asterisk follows results filed as active; x = no result given.

SMILES | FBW7 activator | TEAD-YAP inh | GPR151 activ | MITF primary | GPR151 confirm | GPR119 counter
Cc1no[n+]([O-])c1COc1ccccc1C=C1C(=O)NC(=S)NC1=O | 0 | -1 | 6.2* | 29 | 0 | -1
Cc1ccc(CCC(=O)Nc2ccc(Cl)cc2Cl)o1 | 0 | -9 | 1 | 14 | x | x
O=C(Cn1nnc2ccccc2c1=O)N1CCCCCC1 | 0 | -17 | -1 | 4 | x | x
CSc1ccc(-c2ccc3c(c2)CC(CNC(=O)c2ccncc2)O3)cc1 (stereo not given) | 0 | 11 | 1 | -4 | x | x
Cc1nn(C)c(C)c1-c1nc2c(NCc3cccnc3)ncnc2n1C(C)C | 1 | -4 | 7.1* | 12 | -1 | -13
COc1ccc(N2CC(O)=C(c3nc4ccccc4[nH]3)C2=N)cc1Cl | 0 | -18 | 6.0* | 0 | 0 | -3
COc1ccc(/C(O)=C2\C(=O)C(=O)N(c3ccc(C(=O)O)cc3)C2c2ccccc2)cc1 (stereo not given) | 0 | -35 | 9.3* | 31 | 0 | 11
COc1ccc(Cl)cc1S(=O)(=O)N(C)CC(O)Cn1cc(C=O)c2ccccc21 (stereo not given) | 0 | 11 | -1 | -3 | x | x
COc1ccc(S(=O)(=O)Nc2ccccc2OC)cc1I | 0 | -11 | -1 | 3 | x | x
CCCCNC(=O)CSc1nc2n[nH]c(C)c2c(=N)n1-c1ccccc1CC | 0 | -22 | 5.9* | -6 | 0 | 3
O=c1c(-c2ccccc2)c(N2CCN(c3ccccc3F)CC2)c1=O | 0 | -8 | 0 | 2 | x | x
COc1cc(CNc2nccn3c(-c4ccsc4)cnc23)cc(OC)c1OC | 0 | -4 | 1 | 13 | x | x
O=C1NC(c2ccccc2)=NC1(NS(=O)(=O)c1ccc(Cl)cc1)C(F)(F)F (stereo not given) | 0 | -2 | 6.9* | 9 | 0 | 3
CCSc1ccccc1C(=O)Nc1ccc(S(=O)(=O)N2CCOCC2)cc1 | 1 | 9 | 6.5* | -1 | 0 | -1
CCNC(=S)N1CCN(c2ccccc2OC)CC1 | 0 | 1 | 1 | -9 | x | x
O=C1C=Cc2ccc(N3CCOCC3)c3cccc1c23 | 0 | -13 | 6.1* | 13 | 0 | 7
CC(C)C(=O)N1CCN(c2ccc(NC(=O)c3ncn[nH]3)cc2)CC1 | -1 | -2 | -4 | 4 | x | x
CCC(=O)c1ccccc1OCCN1CCN(C)CC1 | 0 | 7 | -1 | 13 | x | x
Cc1ccc(-c2csc3ncc(C(=O)N(CCO)C(C)C)c(=O)n23)cc1 | 0 | 0 | 1 | -7 | x | x
CCOc1ccc(CCNC(=O)C2CCCN2c2nnc(N3CCCC3=O)s2)cc1 (stereo not given) | 0 | 2 | 0 | 5 | x | x
NCC(=O)NCC(=O)OCc1ccccc1 | 0 | 6 | 7.5* | -3 | 1 | 7
CCN1CCN(CCCCOc2cccc3ccccc23)CC1 | 0 | 3 | 0 | 35 | x | x
COc1cc(/C=C2/NC(=O)N(Cc3ccc(F)cc3)C2=O)cc(Cl)c1OC | 1 | -13 | 5.2* | -4 | 0 | 0
Cc1cccc(NC(=O)Nc2cnn(-c3cccc(C(=O)Nc4ccnc(C)c4)c3)c2)c1 | 0 | 25 | 6.6* | -5 | -1 | -6
O=C1CCCc2c1[nH]c1c(Cl)cccc21 | 0 | 2 | 4 | 2 | x | x
SMILES | FBW7 activator | TEAD-YAP inh | GPR151 activ | MITF primary | GPR151 confirm | GPR119 counter
COc1cc(Cl)c(S(=O)(=O)N2CCN(Cc3ccccc3)CC2)cc1Cl | 0 | 5 | 6.5* | 11 | 0 | -17
COc1cc(S(=O)(=O)N2CC(C)OC(C)C2)ccc1Cl (stereo not given) | 0 | -12 | 8.0* | -14 | -1 | -16
C=CCOc1c(Br)cc(CNCCO)cc1OC | 0 | 4 | 6.7* | -5 | -1 | -3
CCCOc1ccc(NC(=O)CC2C(=O)N(c3ccc(Cl)cc3)C(=S)N2Cc2ccncc2)cc1 (stereo not given) | 0 | 1 | 6.3* | 4 | 2 | -6
Cc1ccc(C(=O)CSc2nnc(-c3ccccc3N)n2C)cc1 | 0 | -10 | 5.9* | -4 | 0 | -7
C=CCNC(=O)CN(Cc1ccc(Br)cc1)S(=O)(=O)c1ccc(C)cc1 | 0 | -9 | -1 | 13 | x | x
CC1CN(C(=O)c2cc(C(C)C)n(-c3nc4ccccc4s3)n2)CC(C)O1 (stereo not given) | 0 | 8 | 5.7* | 5 | 1 | -9
Cn1c(N)c(C(=O)COC(=O)Cc2ccccc2[N+](=O)[O-])c(=O)n(C)c1=O | 0 | 0 | 0 | 6 | x | x
COc1cc(OC)c(CN2CCC(CO)(CCOc3ccccc3)CC2)c(OC)c1 | 0 | 11 | 5.4* | 9 | -1 | -12
CCN(CC)CCCOc1ccccc1[N+](=O)[O-] | 0 | -12 | 0 | 5 | x | x
COc1ccc(CNC(=O)CCCn2c(SCC(=O)Nc3ccc(OC)cc3OC)nc3cc4c(cc3c2=O)OCO4)cc1 | 0 | 3 | 2 | -7 | x | x
COc1cc(NC(=O)c2ccnc(N3CCN(c4ccccn4)CC3)c2)cc(OC)c1OC | 0 | 14 | 0 | 4 | x | x
Cc1ccc(NC(=O)CCn2nc(C)c(C)c2C)c(C)c1 | 0 | 1 | -1 | -1 | x | x
c1ccc2c(c1)CCN(c1nc(NC3CC3)c3ncn(-c4ccsc4)c3n1)C2 | 0 | 25 | 2 | -1 | x | x
COc1ccccc1CNC1CCCN(c2nc(C)c3cc(F)ccc3n2)CC1 (stereo not given) | 0 | -1 | 5.4* | 7 | 0 | 14
Cc1cccc(CS(=O)(=O)CC2Nc3ccc(C(=O)N4CCN(c5cccc(C(F)(F)F)c5)CC4)cc3NC2=O)c1 (stereo not given) | 0 | 1 | 5.2* | 13 | 0 | 3
COc1ccccc1NS(=O)(=O)c1ccc(SC)cc1 | 0 | 2 | 6.3* | 4 | -1 | 0
N#Cc1ccccc1OCC(=O)N1CCOCC1 | 0 | 5 | 5.5* | 9 | 0 | 2
CC(=O)N1CCN(C(=O)c2ccc3c(c2)OCO3)CC1 | 0 | 3 | 5.5* | -2 | 0 | -3
CN(CC(=O)NC1CCCCCC1)S(=O)(=O)c1ccccc1 | 0 | -14 | 8.6* | 7 | 0 | 2
Cc1ccc(CNC(=O)c2nnc(Cc3cccc(Cl)c3)o2)cc1 | 0 | 3 | 7.4* | -2 | 0 | 5
CC(=O)c1c(C)oc2ccc(N(C(=O)c3ccncc3)S(=O)(=O)c3ccc(Cl)cc3)cc12 | 0 | 2 | -1 | 14 | x | x
Cc1ccc(OC(=O)c2sc3ncn(Cc4cccc(F)c4)c(=O)c3c2C)cc1 | 0 | -5 | 2 | 16 | x | x
N#Cc1cc(N)c(Nc2ccccc2)cc1C#N | 0 | -4 | 3 | 0 | x | x
